This passage reports Percent Effect results from ChEMBL document CHEMBL3988442, “University of Dundee, Small-Polar-MMV Screening Library” (2021).

The structures appear in SMILES notation.

In this experiment the target is AMP-activated protein kinase, AMPK (Homo sapiens) (UniProt P54646+O43741+P54619+Q9UGJ0+Q9Y478+Q13131+Q9UGI9). Briefly: AMP-dependent Kinase enzyme assay. An in vitro enzyme assay that detects ADP turnover that is directly proportional to AMPK activity. This uses naive AMPK that is activated during the assay with MK-8722. In kind it is functional. Also on record: scale not given: direction of the effect not stated beside the values. As to conditions: 30 µM.
Consider `CC(NCc1cnc(N2CCOCC2)s1)c1ccc(Cl)s1` (centres undefined), for which the Percent Effect is 9.15%.

As for `COc1ccc(Cl)cc1C(=O)N1C[C@@H](NC(=O)N(C)C)[C@H](C(C)C)C1`, the Percent Effect was 2.28%.

Take `CCCN(CC(F)(F)F)S(=O)(=O)c1cc(C(N)=O)n(C)c1`: the Percent Effect is -4.23%.

With `COc1cc2c(cc1CNCc1cccnc1-n1cccn1)OC(C)C2` (centres undefined), the Percent Effect was determined as 5.16%.

With `CN(Cc1csc(-c2ccccc2)n1)Cc1ncccc1C(=O)O`, the Percent Effect amounted to 5.39%.

In the case of `FC(F)(F)c1cccc(OC2CCN(Cc3ccccn3)CC2)c1`, the Percent Effect stood at 2.09%.

Consider `Cc1nnc(NC(=O)c2c3c(nn2C2CCS(=O)(=O)C2)CCC3)s1` (centres undefined), for which the Percent Effect was -6.11%.

On to `CC(C)Oc1ncccc1CNC(=O)NC(C)c1cccs1` (centres undefined), for which the Percent Effect is -3.91%.

For the compound `Cc1sc(C(=O)N(C)S(C)(=O)=O)cc1-c1ccc(F)cc1`, the Percent Effect was -2.1%.

In the case of `O=C(c1cc(C2CC2)on1)N1C[C@H]2CC[C@](O)(c3ccc(F)cc3)[C@H]2C1`, the Percent Effect was 12.8%.

For the compound `CN(C)CCCC(=O)NC1CC(C)(C)Cc2nc(C(C)(C)C)ncc21` (centres undefined), the Percent Effect was 8.49%.

Regarding `COc1cccc(S(=O)(=O)N2CCCCC2CCN2CCOCC2)c1` (centres undefined), the Percent Effect turned out to be 39.4%.

With `Cc1ccc(OCc2occc2C(=O)N2C[C@@H]3[C@@H](CN(C)C)[C@@H]3C2)cc1`, the Percent Effect was 14%.

On to `CC(C(=O)NCc1ccc(F)cc1)N(C)CCN1CCOCC1` (centres undefined), for which the Percent Effect stood at 2.87%.

As for `COCc1nc2cc3c(cc2c(=O)o1)OCCCO3`, the Percent Effect was -7.41%.

With `Cc1cnc2c(C(=O)N3CCCC(OCc4ccccn4)C3)cnn2c1` (centres undefined), the Percent Effect is 4.92%.

For the compound `Cc1cc(N2CCC(n3cc(CN4CCSCC4)nn3)CC2)ccn1`, the Percent Effect was found to be 2.21%.

As for `COc1ccc(OC2CCN(C(=O)c3ccc(C(C)=O)s3)CC2)cc1`, the Percent Effect was -2.68%.

On to `CCCN(CCC)C(=O)c1cnn(C)c1C`, for which the Percent Effect worked out at 3.84%.
